PubChem BioAssay AID1159580 (chemical genetic matrix, 2015)
Hit rate of the full screen: of about 5,500 compounds, about 2,000 (36%) were called active. Inconclusive results (about 18%) are left out. Cut-off read from the data, not from the text of the source: active = normalized growth mostly below about 0.91 (no sharp cut-off); inconclusive = no clear call, values can overlap the other calls; inactive = mostly above about 0.92. The list shows a part of the results.

Test: chemical genetic growth profiling, strain panel (AID 1159580);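 note: tested at 20 µM; growth read once vehicle control cultures reached saturation at 30 °C; 1 = growth at the plate median or of vehicle wells; lower values mean less growth of the strain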
Conditions: S. cerevisiae deletion strains, growth OD
[1] = locus YHR030C, strain SLT2, hits give low values
[2] = locus YHR079C, strain IRE1, hits give low values
[3] = locus YJL095W, strain BCK1, hits give low values
[4] = locus YJR066W, strain TOR1, hits give low values
[5] = locus YLR113W, strain HOG1, hits give low values
[6] = locus YNL183C, strain NPR1, hits give low values
[7] = locus YOR231W, strain MKK1, hits give low values
[8] = locus YPL256C, strain CLN2, hits give low values

Measured: normalized growth

N[C@@H](CCC(=O)N[C@@H](CCSC(CC(=O)O)C(=O)O)C(=O)NCC(=O)O)C(=O)O (stereo partly specified)
inactive: locus YAL021C, strain ccr4, hits give low values 0.991 | locus YAL026C, strain drs2, hits give low values 1 | locus YAL030W, strain snc1, hits give low values 0.992 | locus YBL061C, strain skt5, hits give low values 0.989 | locus YBR009C, strain hhf1, hits give low values 1.03 | locus YBR023C, strain chs3, hits give low values 0.987 | locus YBR171W, strain sec66, hits give low values 0.988 | locus YBR231C, strain swc5, hits give low values 0.993 | locus YBR279W, strain paf1, hits give low values 0.996 | locus YCL011C, strain gbp2, hits give low values 0.995 | locus YCL016C, strain dcc1, hits give low values 0.988 | locus YCL061C, strain MRC1, hits give low values 1 | locus YCL069W, strain vba3, hits give low values 0.997 | locus YCR088W, strain abp1, hits give low values 0.988 | locus YDL005C, strain med2, hits give low values 0.99 | locus YDL040C, strain nat1, hits give low values 0.997 | locus YDR001C, strain nth1, hits give low values 0.994 | locus YDR069C, strain doa4, hits give low values 0.987 | locus YDR137W, strain rgp1, hits give low values 0.987 | locus YDR159W, strain sac3, hits give low values 0.996 | locus YDR195W, strain ref2 0.97 | locus YDR297W, strain sur2, hits give low values 0.981 | locus YDR334W, strain swr1, hits give low values 1 | locus YDR335W, strain msn5, hits give low values 0.996 | locus YDR392W, strain spt3, hits give low values 1.01 | locus YEL003W, strain gim4, hits give low values 1.01 | locus YEL037C, strain rad23, hits give low values 0.994 | locus YEL061C, strain CIN8 (second series), hits give low values 0.998 | locus YER015W, strain faa2, hits give low values 0.993 | locus YER016W, strain bim1, hits give low values 0.978 | locus YER111C, strain swi4, hits give low values 0.998 | locus YER155C, strain BEM2 (second series), hits give low values 1.01 | locus YFR010W, strain ubp6, hits give low values 1.02 | locus YGL167C, strain pmr1, hits give low values 0.997 | locus YGL173C, strain kem1, hits give low values 1.01 | locus YGL227W, strain vid30, hits give low values 0.999 | locus YGL240W, strain doc1, hits give low values 0.999 | locus YGL253W, strain hxk2, hits give low values 0.991 | locus YHR013C, strain ard1, hits give low values 1 | locus YHR027C, strain rpn1, hits give low values 0.994 | [1] 0.999 | [2] 0.988 | locus YHR142W, strain chs7, hits give low values 1 | locus YJL092W, strain hpr5, hits give low values 1 | locus YJL095W, strain BCK1 (second series), hits give low values 1.02 | [3] 1.01 | locus YJL115W, strain asf1, hits give low values 1.01 | locus YJL129C, strain trk1, hits give low values 0.99 | locus YJL154C, strain vps35, hits give low values 0.992 | locus YJL164C, strain tpk1, hits give low values 1.01 | locus YJL166W, strain qcr8, hits give low values 0.994 | locus YJL187C, strain SWE1, hits give low values 0.992 | [4] 0.997 | locus YKL160W, strain elf1, hits give low values 0.984 | locus YKR026C, strain gcn3, hits give low values 0.993 | locus YKR091W, strain srl3, hits give low values 1 | locus YLL001W, strain dnm1, hits give low values 1.01 | locus YLL026W, hits give low values 1 | locus YLL041C, strain sdh2, hits give low values 1.01 | locus YLR027C, strain aat2, hits give low values 0.996 | [5] 1 | locus YLR221C, strain rsa3, hits give low values 1.01 | locus YLR258W, strain gsy2, hits give low values 1.01 | locus YLR262C, strain YPT6 (second series), hits give low values 0.992 | locus YLR320W, strain mms22, hits give low values 1.01 | locus YLR342W, strain FKS1, hits give low values 0.99 | locus YLR357W, strain rsc2, hits give low values 0.996 | locus YLR370C, strain arc18, hits give low values 0.997 | locus YLR384C, strain iki3, hits give low values 0.964 | locus YML120C, strain ndi1, hits give low values 0.993 | locus YMR058W, strain fet3, hits give low values 0.991 | locus YMR125W, strain sto1, hits give low values 1.01 | locus YMR129W, hits give low values 0.99 | locus YMR205C, strain PFK2, hits give low values 1 | locus YMR231W, strain pep5, hits give low values 0.995 | locus YNL071W, strain lat1, hits give low values 1.01 | [6] 0.937 | locus YNL209W, strain ssb2, hits give low values 0.981 | locus YNL248C, strain rpa49, hits give low values 1.02 | locus YNL322C, strain KRE1 (second series), hits give low values 0.979 | locus YNR049C, strain mso1, hits give low values 0.997 | locus YOR001W, strain rrp6, hits give low values 1.02 | locus YOR070C, strain gyp1, hits give low values 0.999 | locus YOR080W, strain dia2, hits give low values 0.982 | locus YOR083W, strain WHI5, hits give low values 0.985 | locus YOR106W, strain vam3, hits give low values 0.976 | [7] 0.991 | locus YOR265W, strain rbl2, hits give low values 0.998 | locus YOR270C, strain vph1, hits give low values 1.07 | locus YOR290C, strain snf2, hits give low values 0.994 | locus YPL051W, strain arl3, hits give low values 1 | locus YPL078C, strain atp4, hits give low values 0.986 | locus YPL106C, strain sse1, hits give low values 0.971 | locus YPL240C, strain hsp82, hits give low values 1.01 | [8] 0.988

N#CC1=C(N)C(C#N)(C#N)C2(CCCCC2)C2CCCC=C12 (stereo unspecified)
inactive: locus YAR019C, strain CDC15, hits give low values 0.984 | locus YBL105C, strain PKC1, hits give low values 0.982 | locus YBR135W, strain CKS1, hits give low values 0.979 | locus YBR136W, strain MEC1, hits give low values 0.982 | locus YBR160W, strain CDC28, hits give low values 0.982 | locus YDL017W, strain CDC7, hits give low values 0.98 | locus YDL028C, strain MPS1, hits give low values 0.985 | locus YDL101C, strain DUN1, hits give low values 0.983 | locus YDL108W, strain KIN28, hits give low values 0.988 | locus YDL132W, strain cdc53, hits give low values 0.98 | locus YDL214C, strain PRR2, hits give low values 0.993 | locus YDR052C, strain DBF4, hits give low values 0.977 | locus YDR054C, strain cdc34, hits give low values 0.973 | locus YDR226W, strain ADK1, hits give low values 0.983 | locus YDR477W, strain SNF1, hits give low values 0.982 | locus YER123W, strain YCK3, hits give low values 0.984 | locus YER133W, strain GLC7, hits give low values 0.978 | locus YFL009W, strain cdc4, hits give low values 0.978 | locus YFL029C, strain CAK1, hits give low values 0.973 | locus YFR003C, strain YPI1, hits give low values 0.985 | locus YFR019W, strain FAB1, hits give low values 0.985 | locus YFR028C, strain CDC14, hits give low values 0.985 | locus YGR040W, strain KSS1, hits give low values 0.971 | locus YGR052W, strain FMP48, hits give low values 1.05 | locus YGR092W, strain DBF2, hits give low values 0.958 | [1] 0.972 | [2] 0.989 | locus YHR082C, strain KSP1, hits give low values 0.975 | locus YHR205W, strain SCH9, hits give low values 0.953 | locus YIL147C, strain SLN1, hits give low values 0.985 | [3] 0.951 | locus YJL128C, strain PBS2, hits give low values 0.961 | locus YJL157C, strain FAR1, hits give low values 0.991 | locus YJR016C, strain ILV3, hits give low values 0.989 | locus YJR066W, strain TOR1 (second series), hits give low values 0.969 | [4] 0.968 | locus YKL048C, strain ELM1, hits give low values 0.985 | locus YKL067W, strain YNK1, hits give low values 1 | locus YKL101W, strain HSL1, hits give low values 0.98 | locus YKL193C, strain SDS22, hits give low values 0.981 | locus YKL203C, strain TOR2, hits give low values 1.02 | [5] 0.959 | locus YLR133W, strain CKI1, hits give low values 1 | locus YLR403W, strain SFP1, hits give low values 0.979 | locus YML070W, strain DAK1, hits give low values 0.989 | locus YMR001C, strain CDC5, hits give low values 0.98 | locus YMR205C, strain PFK2 (second series), hits give low values 1 | locus YMR277W, strain FCP1, hits give low values 0.985 | locus YNL006W, strain LST8, hits give low values 0.99 | locus YNL020C, strain ARK1, hits give low values 0.998 | locus YNL161W, strain CBK1, hits give low values 0.979 | [6] 0.963 | locus YNL207W, strain RIO2, hits give low values 0.971 | locus YNL222W, strain SSU72, hits give low values 0.982 | locus YNL307C, strain MCK1 (second series), hits give low values 0.995 | locus YOL078W, strain AVO1, hits give low values 0.979 | locus YOL136C, strain PFK27, hits give low values 0.99 | locus YOR061W, strain CKA2, hits give low values 1 | locus YOR119C, strain RIO1, hits give low values 0.995 | [7] 0.973 | locus YOR329C, strain SCD5, hits give low values 0.979 | locus YPL031C, strain PHO85, hits give low values 0.978 | locus YPL153C, strain RAD53, hits give low values 0.96 | locus YPL204W, strain HRR25, hits give low values 0.971 | locus YPL209C, strain IPL1, hits give low values 0.988 | [8] 0.965 | locus YPR025C, strain CCL1, hits give low values 0.98 | locus YPR106W, strain ISR1, hits give low values 0.986 | locus YPR111W, strain DBF20, hits give low values 0.987 | strain NNK1, hits give low values 0.985 | strain TSCII, hits give low values 0.979
